Screening results as filed in PubChem.
Only some compounds are listed: those with a hit (about 2.9% of all), similar ones and a draw of the others.
Wnt act = Wnt/beta-catenin pathway activators, primary screen, cell-based, plate reader, single point | Wnt/beta-catenin reporter cell assay, activator | activation, % at 9.35 µM | actives 1.2% (n = 300,000); in the data active means activation above about 30%, passing the limit was not always enough; inconclusive means no clear call, values can overlap the other calls;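 further: 0% = neutral control wells and 100% = positive control wells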
Vif imaging = HIV Vif self-association inhibitors, primary screen, imaging, HEK293T, single point | HEK293T cells, Vif self-association by quenched fluorescence, 24 h | actives 0.35% (n = 340,000) | inhibition, % at 7.49 µM | AID 602346, 2012; in the data active means inhibition above about 50%, passing the limit was not always enough; inconclusive means no clear call, values can overlap the other calls; inactive means below about 31%
MITF act = activators of MITF-driven TRPM1 promoter reporter, primary screen, cell-based, SK-MEL-5, luciferase, single point; SK-MEL-5 TRPM1-promoter luciferase, 24 h; % of positive control, neutral wells = 0; activation, % at 12.5 µM; actives 0.75% (n = 300,000); AID 588334, 2011;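 active means mean activation of at least 80% with every replicate also reaching 80%; inconclusive means mean reaches 80% but some replicate falls short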;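 further: 0% = neutral control wells and 100% = parthenolide positive control wells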
PvdQ acylase = P. aeruginosa PvdQ acylase inhibitors, primary screen, biochemical, fluorescence, plate reader and imaging, single point; PvdQ acylase [Pseudomonas aeruginosa LESB58]; purified PvdQ acylase; inhibition, % at 10 µM; actives 0.063% (n = 340,000); in the data active means inhibition above about 30%, passing the limit was not always enough; inconclusive means no clear call, values can overlap the other calls;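 further: 0% = vehicle neutral wells and 100% = reference inhibitor wells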
esBAF inh = Bmi1 luciferase reporter increase in mESCs, primary screen, esBAF inhibitor project, mouse ES cells, Bmi1 luciferase knock-in, single point; reporter increase, % at 12.5 µM; AID 602393, 2012; 24 h; 100% = twice the neutral-well signal; actives 2% (n = 350,000); in the data active means activation above about 40%; inconclusive means no clear call, values can overlap the other calls;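 further: 0% = median of the plate's neutral control wells and 100% = double that signal; a rise in the Bmi1 reporter signal indicates esBAF inhibition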
Glyco luc inh = increase of ERlucT glycosylation luciferase signal, primary screen, N-linked glycosylation inhibitor project, D54 ERlucT cells, luminescence, set 2; D54 ERlucT glycosylation luciferase reporter, 24 h; percent of 100 nM tunicamycin response; actives 0.23% (n = 360,000); reporter increase, % at 12.5 µM;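 active means mean luciferase reporter signal, scaled so untreated is 0 and the glycosylation-blocking control 100, at or above a set limit in every replicate; inconclusive means mean reaches the limit but not every replicate does; inactive means mean below the limit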;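 further: luciferase carries N-glycosylation sites so blocking glycosylation raises the light; 0% = median of neutral control wells and 100% = median of 100 nM tunicamycin wells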
* = called active by the depositor; ? = inconclusive; nt = no result given.

SMILES	Wnt act	Vif imaging	MITF act	PvdQ acylase	esBAF inh	Glyco luc inh
COc1ccc(Cl)cc1NC(=O)Nc1ccccc1SC	-1	8	8	-4	-1	-2
COC(=O)c1c(NC(=O)CN2CCOCC2)sc2c1CCC(C)C2 (stereo not drawn)	nt	12	?	-9	62*	0
COCCN(C(=O)CCl)C(C(=O)NC1CCCCC1)c1ccccc1C (stereo not drawn)	nt	-2	-78	-2	nt	30*
COc1ccc(NC(=O)c2ccccc2NC(=O)COc2ccccc2)cc1	nt	17	17	-5	nt	0
CCCNC(=O)c1oc2ccc3c(c2c1C)C(=O)CC(C)(C)O3	59*	6	89*	-14	-15	-9
COCCCNC(=S)NNC(=O)c1ccc(C(C)(C)C)cc1	1	-9	3	-1	nt	-2
CC1=C(C(=O)N(C)C)CC(CC(=O)NC2CCCCC2)C(=O)N1CCC1=CCCCC1 (stereo not drawn)	-2	7	nt	nt	70*	-1
C[C@@H]1CN([C@@H](C)CO)C(=O)c2cc(NS(=O)(=O)c3ccc(F)cc3)ccc2O[C@@H]1CN(C)S(C)(=O)=O	nt	nt	nt	nt	-6	nt
O=c1cc(-c2ccccc2)oc2cccc(O)c12	-1	-10	21	-5	45*	0
O=C(O)CSCC(=O)Nc1ccc(Cl)cc1C(F)(F)F	2	2	9	-14	nt	2
OC(c1ccccc1)c1nc(-c2cc3ccccc3o2)cs1 (stereo not drawn)	-1	-10	nt	nt	47*	-3
Cn1nc(C(F)(F)F)c(/C=N/OC(=O)c2ccc(Cl)cc2)c1Cl	nt	19	nt	2	-9	0
COc1ccc(S(=O)(=O)Nc2ccc3c(c2)C(=O)N([C@@H](C)CO)C[C@@H](C)[C@H](CN(C)S(=O)(=O)c2ccc(C)cc2)OCCCC[C@@H](C)O3)cc1	nt	nt	nt	nt	15	nt
COc1ccc(C2=NOC(C(=O)NCc3ccc(F)cc3)C2)cc1OC (stereo not drawn)	-14	12	-22	3	-8	20
NC(=O)c1ccccc1OCC(=O)Nc1ccc2c(c1)CCC2	27	2	93*	-15	97*	-2
c1ccc(-c2cnnc(-c3ccccn3)n2)cc1	?	1	?	4	28	-2
CCOc1ccc(CNC(=O)Nc2ccccc2)cc1	11	-2	65	-9	47*	0
CC1CN(C2=NC(=O)/C(=C3/C(=O)N(Cc4ccc(F)cc4)c4ccccc43)S2)CC(C)O1 (stereo not drawn)	-2	1	nt	-18	nt	-3
CC(=O)Nc1ccc(-c2csc(Nc3cccc(C)n3)n2)cc1	48*	5	87*	4	nt	0
Cc1ccc(NCCC(=O)c2cccs2)cc1	0	-3	72	-6	64*	-3
Cc1ccc(S(=O)(=O)N[C@@H]2CC[C@@H](CC(=O)NC3CCCCC3)O[C@H]2CO)cc1	nt	nt	nt	nt	-1	nt
Nc1ncnc2c1ncn2[C@@H]1O[C@H](COP(=O)(O)OP(=O)(O)OP(=O)(O)O)[C@@H](O)[C@H]1O	-1	-4	7	-9	-3	0
COc1cc(C(=O)NC2CCN(C)CC2)ccc1Nc1ncc2c(n1)N(C1CCCCC1)CCC(=O)N2C	4	-4	-59	8	-56	52*
O=C1CC(c2ccc3c(c2)OCCO3)Oc2ccccc21 (stereo not drawn)	?	-4	104*	17	84*	-4
CC(c1nc2ccccc2[nH]1)n1c(=O)c(-c2cccs2)nc2ccccc21 (stereo not drawn)	-4	nt	nt	nt	nt	nt
O=C(NCCCN1CCOCC1)c1cc(-c2ccccc2)on1	16	18	3	7	11	30*
CNC[C@H]1Oc2ccc(NC(=O)Nc3ccc4c(c3)OCO4)cc2CC(=O)N([C@@H](C)CO)C[C@H]1C	nt	nt	nt	nt	2	nt
